Assays:
[1] = target: Protein kinase C gamma type (Homo sapiens) (UniProt P05129); details: at 1 µM;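 further: each value is an averaged percent inhibition of the enzyme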
[2] = target: T1, Protein kinase C iota type (Homo sapiens) (UniProt P41743); details: at 0.1 µM
T1 sequence (whole entry): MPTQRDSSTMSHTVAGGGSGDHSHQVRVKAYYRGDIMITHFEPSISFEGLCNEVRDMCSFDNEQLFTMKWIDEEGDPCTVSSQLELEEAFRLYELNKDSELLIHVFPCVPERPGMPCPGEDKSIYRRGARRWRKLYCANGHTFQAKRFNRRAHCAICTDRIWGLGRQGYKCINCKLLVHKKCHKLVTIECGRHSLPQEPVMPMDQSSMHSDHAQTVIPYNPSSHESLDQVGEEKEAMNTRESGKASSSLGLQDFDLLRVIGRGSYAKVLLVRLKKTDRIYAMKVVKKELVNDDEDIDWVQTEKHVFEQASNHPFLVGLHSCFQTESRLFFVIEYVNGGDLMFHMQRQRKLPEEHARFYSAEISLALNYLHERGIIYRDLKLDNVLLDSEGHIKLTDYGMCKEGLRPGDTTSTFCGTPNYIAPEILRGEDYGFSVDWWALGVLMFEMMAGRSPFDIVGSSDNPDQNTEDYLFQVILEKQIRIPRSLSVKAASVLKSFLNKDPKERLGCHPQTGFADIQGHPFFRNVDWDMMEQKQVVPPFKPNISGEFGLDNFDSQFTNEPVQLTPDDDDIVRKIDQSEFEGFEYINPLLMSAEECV

[3] = target: T1, Protein kinase C iota type (Homo sapiens); details: at 1 µM
[4] = target: Protein kinase C theta type (Homo sapiens) (UniProt Q04759); details: at 0.1 µM
[5] = target: Protein kinase C theta type (Homo sapiens) (UniProt Q04759); details: at 1 µM
[6] = target: Protein kinase C beta type (Homo sapiens) (UniProt P05771); details: at 0.1 µM
[7] = target: Protein kinase C beta type (Homo sapiens) (UniProt P05771); details: at 1 µM
[8] = target: T2, Serine/threonine-protein kinase D1 (Homo sapiens) (UniProt Q15139); details: at 0.1 µM
T2 sequence (whole entry): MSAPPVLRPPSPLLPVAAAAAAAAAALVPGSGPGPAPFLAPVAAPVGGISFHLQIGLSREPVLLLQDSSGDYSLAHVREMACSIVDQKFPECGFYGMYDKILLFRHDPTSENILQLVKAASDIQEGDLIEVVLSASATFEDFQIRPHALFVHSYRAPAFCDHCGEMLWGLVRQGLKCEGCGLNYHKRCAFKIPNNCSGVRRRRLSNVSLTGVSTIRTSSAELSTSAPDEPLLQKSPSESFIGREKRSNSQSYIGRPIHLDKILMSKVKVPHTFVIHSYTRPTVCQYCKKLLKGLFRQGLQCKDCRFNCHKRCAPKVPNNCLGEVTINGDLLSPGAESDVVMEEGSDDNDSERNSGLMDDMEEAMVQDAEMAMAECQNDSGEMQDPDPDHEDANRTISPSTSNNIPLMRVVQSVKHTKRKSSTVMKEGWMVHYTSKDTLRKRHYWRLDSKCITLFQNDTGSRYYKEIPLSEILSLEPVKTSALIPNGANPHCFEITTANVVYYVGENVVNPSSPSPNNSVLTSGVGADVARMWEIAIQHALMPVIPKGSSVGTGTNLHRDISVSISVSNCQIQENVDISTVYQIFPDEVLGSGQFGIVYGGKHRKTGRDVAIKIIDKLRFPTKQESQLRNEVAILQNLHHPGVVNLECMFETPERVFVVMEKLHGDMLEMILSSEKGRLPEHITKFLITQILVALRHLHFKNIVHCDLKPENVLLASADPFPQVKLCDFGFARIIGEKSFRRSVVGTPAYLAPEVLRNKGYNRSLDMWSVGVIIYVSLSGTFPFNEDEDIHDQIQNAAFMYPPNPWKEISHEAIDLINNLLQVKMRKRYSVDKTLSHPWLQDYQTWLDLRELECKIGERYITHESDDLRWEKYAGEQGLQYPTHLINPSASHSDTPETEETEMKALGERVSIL

[9] = target: T2, Serine/threonine-protein kinase D1 (Homo sapiens); details: at 1 µM
[10] = target: T3, Serine/threonine-protein kinase D2 (Homo sapiens) (UniProt Q9BZL6); details: at 0.1 µM
T3 sequence (whole entry): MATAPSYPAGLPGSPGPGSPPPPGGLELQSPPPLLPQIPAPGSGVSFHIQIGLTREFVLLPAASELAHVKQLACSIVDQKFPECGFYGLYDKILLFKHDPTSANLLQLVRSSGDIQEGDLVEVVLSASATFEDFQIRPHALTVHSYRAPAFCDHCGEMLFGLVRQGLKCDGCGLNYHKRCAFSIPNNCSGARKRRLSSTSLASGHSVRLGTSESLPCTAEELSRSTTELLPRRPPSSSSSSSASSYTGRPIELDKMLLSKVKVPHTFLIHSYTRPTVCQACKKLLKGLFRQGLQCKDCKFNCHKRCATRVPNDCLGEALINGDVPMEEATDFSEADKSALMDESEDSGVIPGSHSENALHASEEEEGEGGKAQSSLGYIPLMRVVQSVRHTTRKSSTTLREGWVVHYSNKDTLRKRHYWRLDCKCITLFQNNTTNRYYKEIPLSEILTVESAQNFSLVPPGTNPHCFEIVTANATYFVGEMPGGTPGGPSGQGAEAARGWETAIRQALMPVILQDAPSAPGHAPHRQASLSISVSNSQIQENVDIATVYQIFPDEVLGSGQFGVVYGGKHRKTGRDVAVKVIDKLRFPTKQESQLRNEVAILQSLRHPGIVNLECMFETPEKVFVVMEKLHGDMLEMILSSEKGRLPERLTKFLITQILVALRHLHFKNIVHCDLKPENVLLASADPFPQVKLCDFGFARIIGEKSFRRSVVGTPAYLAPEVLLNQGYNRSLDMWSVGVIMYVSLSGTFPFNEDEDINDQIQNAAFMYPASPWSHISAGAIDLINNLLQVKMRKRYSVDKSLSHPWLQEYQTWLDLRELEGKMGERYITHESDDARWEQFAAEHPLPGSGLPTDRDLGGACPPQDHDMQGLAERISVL

[11] = target: T3, Serine/threonine-protein kinase D2 (Homo sapiens); details: at 1 µM
[12] = target: T4, Serine/threonine-protein kinase D3 (Homo sapiens) (UniProt O94806); details: at 0.1 µM
T4 sequence (whole entry): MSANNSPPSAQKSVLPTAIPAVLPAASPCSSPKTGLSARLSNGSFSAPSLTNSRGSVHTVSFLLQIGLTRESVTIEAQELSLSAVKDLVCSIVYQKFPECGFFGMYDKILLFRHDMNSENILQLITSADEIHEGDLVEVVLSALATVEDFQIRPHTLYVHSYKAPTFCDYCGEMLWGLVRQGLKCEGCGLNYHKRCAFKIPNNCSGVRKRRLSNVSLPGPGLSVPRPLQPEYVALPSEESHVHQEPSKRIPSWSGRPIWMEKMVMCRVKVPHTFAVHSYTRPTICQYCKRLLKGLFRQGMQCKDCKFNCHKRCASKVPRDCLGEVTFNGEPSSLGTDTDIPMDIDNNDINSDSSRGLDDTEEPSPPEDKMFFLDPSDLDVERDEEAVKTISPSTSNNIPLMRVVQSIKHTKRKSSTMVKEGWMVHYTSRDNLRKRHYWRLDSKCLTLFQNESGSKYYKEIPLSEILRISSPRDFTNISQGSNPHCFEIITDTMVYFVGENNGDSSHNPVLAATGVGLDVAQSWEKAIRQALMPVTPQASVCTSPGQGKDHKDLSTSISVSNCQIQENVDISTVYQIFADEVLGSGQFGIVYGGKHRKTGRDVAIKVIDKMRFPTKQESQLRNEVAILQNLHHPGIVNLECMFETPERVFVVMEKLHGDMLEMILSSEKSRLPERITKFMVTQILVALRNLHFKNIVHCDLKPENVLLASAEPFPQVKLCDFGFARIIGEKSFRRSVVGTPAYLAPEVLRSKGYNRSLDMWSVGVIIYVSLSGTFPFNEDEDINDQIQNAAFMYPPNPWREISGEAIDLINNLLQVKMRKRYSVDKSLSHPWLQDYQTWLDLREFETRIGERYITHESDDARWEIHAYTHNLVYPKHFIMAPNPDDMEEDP

[13] = target: T4, Serine/threonine-protein kinase D3 (Homo sapiens); details: at 1 µM
[14] = target: T5, cGMP-dependent protein kinase 1 (Homo sapiens) (UniProt Q13976); details: at 0.1 µM
T5 sequence (whole entry): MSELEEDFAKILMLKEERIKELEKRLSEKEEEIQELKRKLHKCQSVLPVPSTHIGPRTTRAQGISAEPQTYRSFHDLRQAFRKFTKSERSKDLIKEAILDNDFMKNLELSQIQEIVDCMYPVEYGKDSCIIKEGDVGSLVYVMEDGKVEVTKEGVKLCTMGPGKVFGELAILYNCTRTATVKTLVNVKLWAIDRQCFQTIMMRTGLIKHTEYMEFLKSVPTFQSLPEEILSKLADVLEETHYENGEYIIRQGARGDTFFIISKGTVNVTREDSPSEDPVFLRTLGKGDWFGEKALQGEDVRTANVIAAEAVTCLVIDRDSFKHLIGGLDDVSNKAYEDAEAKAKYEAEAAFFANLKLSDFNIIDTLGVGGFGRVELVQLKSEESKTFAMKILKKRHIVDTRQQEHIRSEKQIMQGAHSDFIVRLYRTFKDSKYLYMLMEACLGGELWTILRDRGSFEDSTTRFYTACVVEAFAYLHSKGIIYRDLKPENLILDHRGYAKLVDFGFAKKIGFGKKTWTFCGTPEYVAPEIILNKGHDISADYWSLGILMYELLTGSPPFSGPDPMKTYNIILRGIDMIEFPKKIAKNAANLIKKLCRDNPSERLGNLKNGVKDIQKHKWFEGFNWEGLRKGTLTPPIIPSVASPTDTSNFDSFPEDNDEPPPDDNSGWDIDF

[15] = target: T5, cGMP-dependent protein kinase 1 (Homo sapiens); details: at 1 µM
[16] = target: T6, cGMP-dependent protein kinase 2 (Homo sapiens) (UniProt Q13237); details: at 0.1 µM
T6 sequence (whole entry): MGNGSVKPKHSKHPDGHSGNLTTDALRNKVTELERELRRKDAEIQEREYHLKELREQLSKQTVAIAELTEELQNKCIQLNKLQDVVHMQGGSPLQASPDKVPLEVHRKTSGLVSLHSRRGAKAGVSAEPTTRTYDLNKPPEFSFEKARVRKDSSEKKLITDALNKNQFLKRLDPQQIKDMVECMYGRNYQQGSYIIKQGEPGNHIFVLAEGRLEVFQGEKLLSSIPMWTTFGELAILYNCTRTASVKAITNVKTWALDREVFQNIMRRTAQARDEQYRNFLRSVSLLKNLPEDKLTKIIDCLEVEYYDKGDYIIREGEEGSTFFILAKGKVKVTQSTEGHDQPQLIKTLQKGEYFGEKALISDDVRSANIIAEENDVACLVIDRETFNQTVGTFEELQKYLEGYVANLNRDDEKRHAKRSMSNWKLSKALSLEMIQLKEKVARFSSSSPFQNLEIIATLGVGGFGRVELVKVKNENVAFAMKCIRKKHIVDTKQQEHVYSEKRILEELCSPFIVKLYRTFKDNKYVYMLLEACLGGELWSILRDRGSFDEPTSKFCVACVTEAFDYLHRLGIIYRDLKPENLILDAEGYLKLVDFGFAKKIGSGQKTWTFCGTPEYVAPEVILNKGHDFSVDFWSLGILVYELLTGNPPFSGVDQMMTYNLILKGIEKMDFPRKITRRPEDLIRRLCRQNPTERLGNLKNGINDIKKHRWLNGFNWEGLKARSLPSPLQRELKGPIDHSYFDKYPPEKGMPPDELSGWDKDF

[17] = target: T6, cGMP-dependent protein kinase 2 (Homo sapiens); details: at 1 µM
[18] = target: T7, cAMP-dependent protein kinase catalytic subunit PRKX (Homo sapiens) (UniProt P51817); details: at 0.1 µM
T7 sequence (whole entry): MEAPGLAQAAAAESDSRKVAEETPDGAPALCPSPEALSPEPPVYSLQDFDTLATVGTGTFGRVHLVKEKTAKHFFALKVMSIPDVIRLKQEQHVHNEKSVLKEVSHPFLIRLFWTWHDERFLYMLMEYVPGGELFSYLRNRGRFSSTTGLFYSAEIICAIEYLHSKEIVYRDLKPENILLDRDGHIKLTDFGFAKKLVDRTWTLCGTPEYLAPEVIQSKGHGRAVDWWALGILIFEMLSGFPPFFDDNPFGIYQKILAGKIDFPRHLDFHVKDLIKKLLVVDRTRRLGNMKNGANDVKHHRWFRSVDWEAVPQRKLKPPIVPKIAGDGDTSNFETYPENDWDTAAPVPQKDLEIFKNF

[19] = target: T7, cAMP-dependent protein kinase catalytic subunit PRKX (Homo sapiens); details: at 1 µM
[20] = target: Rho-associated protein kinase 1 (Homo sapiens) (UniProt Q13464); details: at 0.1 µM;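 further: values are mean percent inhibition of ROCK1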
Rho-associated protein kinase 1 (Homo sapiens), sequence (Q13464 2-1354 limits assumed): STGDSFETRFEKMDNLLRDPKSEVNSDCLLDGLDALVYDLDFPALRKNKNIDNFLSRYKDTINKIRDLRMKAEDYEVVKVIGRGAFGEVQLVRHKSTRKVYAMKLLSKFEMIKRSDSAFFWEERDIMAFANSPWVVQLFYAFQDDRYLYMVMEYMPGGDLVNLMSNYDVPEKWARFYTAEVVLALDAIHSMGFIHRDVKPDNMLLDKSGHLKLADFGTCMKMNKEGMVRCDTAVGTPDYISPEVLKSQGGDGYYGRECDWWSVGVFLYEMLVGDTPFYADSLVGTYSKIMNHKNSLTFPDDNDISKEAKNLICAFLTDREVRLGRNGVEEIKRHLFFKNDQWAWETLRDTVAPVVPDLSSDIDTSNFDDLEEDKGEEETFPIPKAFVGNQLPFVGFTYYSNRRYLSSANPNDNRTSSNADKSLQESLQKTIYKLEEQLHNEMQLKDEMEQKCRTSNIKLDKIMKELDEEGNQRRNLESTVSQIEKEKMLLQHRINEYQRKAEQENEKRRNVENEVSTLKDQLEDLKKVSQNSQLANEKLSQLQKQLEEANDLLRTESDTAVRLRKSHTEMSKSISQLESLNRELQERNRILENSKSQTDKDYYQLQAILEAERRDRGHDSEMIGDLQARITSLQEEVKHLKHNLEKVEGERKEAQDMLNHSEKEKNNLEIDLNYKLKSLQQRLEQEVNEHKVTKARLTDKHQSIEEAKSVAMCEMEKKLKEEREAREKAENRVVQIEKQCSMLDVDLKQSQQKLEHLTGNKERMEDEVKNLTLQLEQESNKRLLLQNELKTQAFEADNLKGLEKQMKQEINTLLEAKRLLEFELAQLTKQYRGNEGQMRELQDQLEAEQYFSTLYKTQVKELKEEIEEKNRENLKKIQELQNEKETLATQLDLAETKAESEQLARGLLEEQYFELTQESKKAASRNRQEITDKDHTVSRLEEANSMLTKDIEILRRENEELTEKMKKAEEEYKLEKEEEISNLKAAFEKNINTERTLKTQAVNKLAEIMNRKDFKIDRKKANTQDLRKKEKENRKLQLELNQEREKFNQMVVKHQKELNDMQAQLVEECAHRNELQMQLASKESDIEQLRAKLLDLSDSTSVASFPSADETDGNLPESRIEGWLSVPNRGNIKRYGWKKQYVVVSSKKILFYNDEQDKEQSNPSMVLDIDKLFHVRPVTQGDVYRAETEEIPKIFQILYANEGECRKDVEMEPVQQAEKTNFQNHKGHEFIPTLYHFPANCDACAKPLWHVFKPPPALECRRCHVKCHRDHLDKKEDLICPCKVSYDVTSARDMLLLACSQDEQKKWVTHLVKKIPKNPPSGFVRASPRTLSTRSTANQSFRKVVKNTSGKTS

Protein kinase C theta type (Homo sapiens), sequence (Q04759 whole entry, looked up): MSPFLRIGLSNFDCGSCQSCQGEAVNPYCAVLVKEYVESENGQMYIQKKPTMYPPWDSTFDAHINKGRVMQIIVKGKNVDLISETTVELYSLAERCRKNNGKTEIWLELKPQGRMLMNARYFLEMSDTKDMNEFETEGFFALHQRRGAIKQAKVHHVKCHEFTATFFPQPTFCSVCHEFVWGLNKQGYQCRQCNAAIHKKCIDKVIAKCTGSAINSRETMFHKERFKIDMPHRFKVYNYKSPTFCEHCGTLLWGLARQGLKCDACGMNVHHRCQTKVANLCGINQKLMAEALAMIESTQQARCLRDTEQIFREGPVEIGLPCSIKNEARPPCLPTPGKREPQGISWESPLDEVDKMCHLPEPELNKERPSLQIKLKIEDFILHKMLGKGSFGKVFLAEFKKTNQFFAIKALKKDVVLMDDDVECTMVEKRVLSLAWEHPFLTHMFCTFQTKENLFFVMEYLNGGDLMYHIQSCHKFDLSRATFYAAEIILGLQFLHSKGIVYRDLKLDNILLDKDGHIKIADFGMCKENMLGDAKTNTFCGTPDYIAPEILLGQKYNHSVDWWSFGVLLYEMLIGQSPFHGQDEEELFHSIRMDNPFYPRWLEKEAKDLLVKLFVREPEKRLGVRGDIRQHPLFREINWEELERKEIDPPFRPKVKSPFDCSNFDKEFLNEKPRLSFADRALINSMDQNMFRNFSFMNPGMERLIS
Protein kinase C beta type (Homo sapiens), sequence (P05771 2-671 limits assumed): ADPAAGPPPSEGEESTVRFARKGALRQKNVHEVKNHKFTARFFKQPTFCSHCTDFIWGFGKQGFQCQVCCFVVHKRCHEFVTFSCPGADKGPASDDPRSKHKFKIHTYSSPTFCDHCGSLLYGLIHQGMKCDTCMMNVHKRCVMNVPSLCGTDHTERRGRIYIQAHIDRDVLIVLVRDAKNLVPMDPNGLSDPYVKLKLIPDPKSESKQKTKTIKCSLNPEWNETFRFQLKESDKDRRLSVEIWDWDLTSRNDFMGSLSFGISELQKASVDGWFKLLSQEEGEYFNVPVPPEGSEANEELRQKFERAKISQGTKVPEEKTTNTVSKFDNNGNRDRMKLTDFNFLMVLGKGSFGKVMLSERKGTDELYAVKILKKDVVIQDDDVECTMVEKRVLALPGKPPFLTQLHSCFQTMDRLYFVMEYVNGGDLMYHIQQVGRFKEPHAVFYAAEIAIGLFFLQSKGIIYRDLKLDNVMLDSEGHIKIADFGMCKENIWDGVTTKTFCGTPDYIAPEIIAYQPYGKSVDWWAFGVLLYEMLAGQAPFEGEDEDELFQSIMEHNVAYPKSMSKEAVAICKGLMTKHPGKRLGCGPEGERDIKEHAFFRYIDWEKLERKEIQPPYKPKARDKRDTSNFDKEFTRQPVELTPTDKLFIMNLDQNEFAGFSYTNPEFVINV

SMILES	inhibition [1]	inhibition [2]	inhibition [3]	inhibition [4]	inhibition [5]	inhibition [6]	inhibition [7]	inhibition [8]	inhibition [9]	inhibition [10]	inhibition [11]	inhibition [12]	inhibition [13]	inhibition [14]	inhibition [15]	inhibition [16]	inhibition [17]	inhibition [18]	inhibition [19]	inhibition [20]
Nc1ccc(C#Cc2cncnc2Nc2ccc(OCc3cccc(F)c3)c(Cl)c2)cc1	1.26%	1.82%	1.53%	1.3%	1.13%	0.84%	0.6%	4.09%	3.44%	3.76%	2.21%	2.59%	2.64%	3.04%	1.31%	2.28%	0.99%	1.33%	1.72%	0.74%
CN(C)C(=O)O[C@H]1CN[C@H](C#Cc2cc3ncnc(Nc4ccc(OCc5cccc(F)c5)c(Cl)c4)c3s2)C1	0.1%	0.58%	1.07%	1.43%	0.06%	1.29%	1.12%	2.38%	2.68%	2.3%	1.92%	2.56%	2.75%	2.24%	6.88%	-0.06%	5.82%	1.35%	3.67%	1.82%
Nc1nccc(C#Cc2cncnc2Nc2ccc(OCc3cccc(F)c3)c(Cl)c2)n1	4.21%	1.86%	3.2%	2.44%	1.22%	0.73%	1.49%	3.68%	6.75%	4.56%	5.62%	5.15%	5.74%	2.37%	5.43%	1.99%	7.43%	0.49%	-0.22%	0.91%

Reference: ChEMBL document CHEMBL1961873, “Compounds: GSK PKIS; Assays: Nanosyn kinase panel” (2012)
